L3MBTL1 block: qHTS Assay for the Inhibitors of L3MBTL1 | Lethal(3)malignant brain tumor-like protein 1 (Homo sapiens), Q9Y468 | AlphaScreen L3MBTL1–H3K9me1 peptide binding | Potency, µM (series often up to 57.1 µM), inactives show at the top dose activity, negative = inhibition, actives largely listed as inhibitors | 0.66% of 230,000 active; note: % is set by controls: 0 for no effect and ±100 for the full control effect; nearly all actives have a fitted effect of over 60% in size
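First, the protein-peptide complex forms for 30 min at room temperature (L3MBTL1 50 nM, biotinylated H3K9me1 peptide 75 nM). Next, compounds are pin-transferred and incubated 30 min. Finally, AlphaScreen beads are added and read after 30 min.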
G9a inh: qHTS Assay for Inhibitors of Histone Lysine Methyltransferase G9a. G9a H3K9 monomethylation, AlphaScreen, 2 h. Potency, µM (series often up to 102 µM), inactives show at the highest dose activity, negative = inhibition, hits mostly inhibitors. 8.8% of 350,000 active. AID 504332, 2011; note: % is set by controls: 0 for no effect and ±100 for the full control effect; nearly all actives have a fitted effect of over 75% in size
Target sequence (Q96KQ7 913-1193 limits assumed): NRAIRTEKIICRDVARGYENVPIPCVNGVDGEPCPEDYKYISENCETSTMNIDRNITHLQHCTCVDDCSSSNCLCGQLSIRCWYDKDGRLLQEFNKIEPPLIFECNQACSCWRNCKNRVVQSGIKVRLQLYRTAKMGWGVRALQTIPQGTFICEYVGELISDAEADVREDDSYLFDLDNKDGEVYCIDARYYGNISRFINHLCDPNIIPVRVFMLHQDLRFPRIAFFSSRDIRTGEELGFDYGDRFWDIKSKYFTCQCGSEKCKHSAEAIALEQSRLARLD
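Methyltransferase reactions run at room temperature for 2 h (20 nM enzyme, 500 nM biotin-H3K9 peptide, 20 uM SAM) after a 15 min compound preincubation; product detected by AlphaScreen beads and anti-H3K9me1 antibody.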
BAZ2B block: qHTS Assay for Inhibitors of BAZ2B. AlphaScreen BAZ2B-H3K14Ac peptide displacement. Potency, µM (series often up to 114 µM), for the others: at the top dose activity change, negative = inhibition, actives largely listed as inhibitors. 4.4% of 360,000 active; note: % is set by controls: 0 for no effect and ±100 for the full control effect; nearly all actives have a fitted effect of over 60% in size
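AlphaScreen displacement: compounds (up to 110uM) incubated 30 min at room temperature with a preformed 50 nM BAZ2B/50 nM biotinylated H3K14Ac peptide complex in PBS pH 7.4 with Tween-20. Donor and acceptor beads at 10 ug/mL final added, 20 min light-protected before reading.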
HP1b binding inh: HTS for Inhibitors of HP1-beta Chromodomain Interactions with Methylated Histone Tails; Chromobox protein homolog 1 (Homo sapiens), P83916; AlphaScreen HP1-beta / biotin-H3K9me3 peptide binding; Potency, µM (series often up to 114 µM), inactives show at the top dose activity change, negative = inhibition, actives largely listed as inhibitors; 0.56% of 390,000 active; AID 540317, 2011; note: nearly all actives have a fitted effect of over 70% in size
Target sequence (P83916 whole entry, looked up): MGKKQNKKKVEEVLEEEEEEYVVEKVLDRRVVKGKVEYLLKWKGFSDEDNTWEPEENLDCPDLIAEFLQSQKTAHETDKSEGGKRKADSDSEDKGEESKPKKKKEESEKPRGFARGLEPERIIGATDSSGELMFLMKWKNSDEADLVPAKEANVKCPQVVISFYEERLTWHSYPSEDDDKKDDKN
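Compound inhibition of the preformed complex between 50 nM HP1-beta and 50 nM biotinylated H3K9me3 peptide was read by AlphaScreen. Buffer was PBS pH 7.4 with 0.01% Tween-20. Incubations ran 30 min at room temperature, with 10 ug/mL donor/acceptor beads.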
GLS inh: qHTS for Inhibitors of Glutaminase (GLS); Glutaminase kidney isoform, mitochondrial (Homo sapiens), O94925; GLS enzymatic activity, qHTS titration; Potency, µM (titrated, usually from 45.5 µM), without a hit: at the highest dose activity change, negative = inhibition, actives largely listed as inhibitors; 0.21% of 410,000 active; note: % is set by controls: 0 for no effect and ±100 for the full control effect
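Human kidney-isoform GLS in 45 mM KH2PO4 pH 8.2, 0.02% Tween-20, with compound, started with 1mM L-Glutamine (added stock). Glutamate oxidase/HRP/Amplex red coupled fluorescence read at start and after 30 min at RT.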
JMJD2A Tudor inh: qHTS Assay for Inhibitors of JMJD2A-Tudor Domain; Lysine-specific demethylase 4A (Homo sapiens), O75164; AlphaScreen JMJD2A-Tudor / H3K4me3 peptide binding; Potency, µM (titrated, usually from 114 µM), for inactives: at the top dose activity change, negative = inhibition, most hits filed as inhibitors; 4.4% of 390,000 active; AID 504339, 2011; note: % is set by controls: 0 for no effect and ±100 for the full control effect; nearly all actives have a fitted effect of over 50% in size
* = called active by the depositor; ? = inconclusive; . = not tested or not shown; [ ] = dose if it differs, or a comment. Hits are enriched below; roughly 10% of the tested compounds scored in any of these assays. Calls come from the whole dose curve; as a rule, active = well fitted curve in the direction sought with a large enough effect; inconclusive = small, poorly fitted or top-dose-only effect, or another doubt; inactive = no such curve, though single readings can be large; an effect the other way counts as inactive or inconclusive. Potency is the fitted concentration of half-maximal effect.

SMILES	L3MBTL1 block	G9a inh	BAZ2B block	HP1b binding inh	GLS inh	JMJD2A Tudor inh
CN(C)C1(CNCC(O)c2ccccc2)CCCCC1 (stereo not given)	.	20µM*	71µM*	?	2%	20µM*
CCc1oc(C(=O)O)cc1COC	?	45µM*	?	7%	?	?
CC1(C)CC1C(=O)Nc1ccc([N+](=O)[O-])cc1Br (stereo not given)	-5%	-22%	1%	-6%	?	-19%
O=C(CCCCn1c(=O)c2ccccc2n(CC(=O)Nc2ccc(F)cc2F)c1=O)NCCc1ccccc1	.	-12%[59 µM]	1%	26%	-3%	-3%
CCOC(=O)CC1C(=O)NCCN1C(=O)c1cc2c(=O)n3ccccc3nc2s1 (stereo not given)	.	89µM*	5%	.	.	.
Cc1cc(C)c2cc(CN(CCN3CCCC3)C(=O)Nc3ccc(F)cc3)c(=O)[nH]c2c1	-17%	?	-30%	8%	10%	-25%
O=[N+]([O-])c1cc(CN2CCCCCC2)ccc1O	0%	14%	-23%	46%	1%	-12%
CNc1ncnc2c1ncn2[C@@H]1O[C@H](COP(=O)(O)O)[C@@H](O)[C@H]1O	.	32%[59 µM]	.	.	.	.
CCC(C)[C@H]1CNC(=S)N1CCC12CC3CC(CC(C3)C1)C2 (stereo not given in full)	.	-2%[12.7 µM]	1%	27%	0%	-26%
CC(OC(=O)c1cc(=O)[nH]c2ccccc12)C(=O)Nc1ccccc1F (stereo not given)	4%	32µM*	8%	36%	1%	3%
Cc1cc(C)c(NC(=O)Cc2csc(C)n2)c(Cl)c1	.	8%[59 µM]	1%	15%	1%	-12%
CC[C@@]12CCCN3CCc4c(n(c5ccccc45)[C@](O)(C(=O)OC)C1)C32 (stereo not given in full)	.	-26%[2.33 µM]	.	.	4%	.
Cc1cc2ccccc2cc1CN1CCCCC1	2%	14%	-6%	42%	-11%	0%
COc1cccc(Nc2ncc3nc(C)c(=O)n(Cc4cccs4)c3n2)c1	.	1%[0.501 µM]	.	.	.	.
Cc1cccc2sc(N(Cc3cccnc3)C(=O)C3COc4ccccc4O3)nc12 (stereo not given)	.	8%[59 µM]	-5%	16%	4%	-6%
COc1ccc2c(c1)c1c(c(=O)n(Cc3ccccc3)c(=O)n1Cc1ccccc1Cl)n2C	.	10%[59 µM]	-5%	48%	-4%	18%
CCOC(=O)N1CCc2c(sc3c2c(=O)n(-c2ccc(CC)cc2)c(=O)n3CC(=O)Nc2ccc(C)cc2)C1	.	-16%[59 µM]	-6%	15%	-7%	-15%
CCCCC(=O)NCCc1c(Cc2ccccc2)[nH]c2ccccc12	.	13µM*	.	.	.	.
CCCn1c(SCc2nc3sc(C)c(C)c3c(=O)[nH]2)nc2ccccc2c1=O	4%	50µM*	-8%	24%	0%	-13%
COc1cc(CN2CCN(Cc3ccc(SC)cc3)CC2)cc(OC)c1O	-11%	7.9µM*	50µM*	25µM*	0%	0.89µM*
CCN(Cc1ccccc1)Cc1c(F)cccc1F	9%	?	.	?	6%	20µM*
CC(NC(=O)Cc1ccccc1)C1COc2ccccc2O1 (stereo not given)	-8%	18%	-17%	9%	12%	-10%
O=C(CC1CCCCC1)NCc1ccccn1	.	-27%[12.7 µM]	-5%	30%	0%	-9%
CC1CCCN(S(=O)(=O)c2ccc(NC(=O)CN3C(=O)NC(C)(c4ccccc4)C3=O)cc2)C1 (stereo not given)	-5%	56µM*	-9%	-5%	17%	-30%
Cc1ccc(Nc2c(-c3ccco3)nc3ccccn23)cc1	-14%	40µM*	?	-38%	0%	?
SMILES	L3MBTL1 block	G9a inh	BAZ2B block	HP1b binding inh	GLS inh	JMJD2A Tudor inh
COc1ccc(N2CC(NC(=O)CCc3ccccc3)CC2=O)cc1OC (stereo not given)	.	-1%[59 µM]	3%	37%	2%	1%
CC(=O)Nc1nc2ccccc2n1CCN1CCOCC1	48%	?	-37%	-13%	4%	4.5µM*
Cc1ccc(C(=O)NCC(=O)OC(C)C(=O)Nc2ccc(N(C)C)cc2)cc1C (stereo not given)	.	25µM*	?	?	-1%	?
CCc1ccc(-n2nnc(-c3nc(-c4ccc(C)cc4)no3)c2N)cc1	.	-9%[59 µM]	-32%	21%	-9%	-14%
Cc1ccc(CNC(=O)c2ccc(OCC(C)C)cc2)n1C	.	45µM*	-31%	-2%	-13%	?
NC(=O)C1CCN(C(=O)c2ccc(NC(=O)c3nsc4ccccc34)cc2)CC1	.	20%[59 µM]	2%	15%[57 µM]	16%	-15%
CC(C)(C)OC(=O)N/N=C/c1cccn1-c1ccc([N+](=O)[O-])cc1	-2%	8.9µM*	?	?	1%	?
c1ccc(-n2cnc3ccccc32)cc1	.	5%	12%	52%	4%	5%
Cn1cc(Cl)c(-c2n[nH]c(=S)n2-c2ccccc2)n1	2%	8.9µM*	-1%	36%	-4%	6.3µM*
COc1cccc(NC(=O)CSc2nnc3[nH]c(=O)cc(-c4ccccc4)n23)c1	.	?	5%	59%	-6%	-4%
C#CCOc1ccc(C2C3=C(CC(C)(C)CC3=O)N(CC(=O)O)C3=C2C(=O)CC(C)(C)C3)cc1OC	19%	.	-1%	25%	-1%	-4%
COc1cc(/C=N/Nc2nc3ccccc3[nH]2)cc(OC)c1O	-6%	28µM*	?	?	21%	-27%
CN(C)CCN(C(=O)c1cccc(Cl)c1)c1nc2c(Cl)cccc2s1	8%	45µM*	2%	-11%	9%	?
NC(=O)Cn1c(=O)n(CCCCCC(=O)NCc2ccccc2)c(=O)c2sccc21	.	4%[59 µM]	7%	41%	-8%	15%

Screening results: PubChem BioAssay, National Center for Advancing Translational Sciences (NCATS)
